LDHA inh: LDHA (human) enzyme inhibition; AID 1347041; activity change, % (values are at about 110 or 230 µM); 0.15% of 480,000 active; purified LDHA, NADH/diaphorase-resazurin fluorescence; stronger effect = lower value; in the data active = activity change below about -30%; inconclusive = mostly about -25% to -30%;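 also: plate controls were DMSO wells for no effect and wells without enzyme for full effect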
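Human LDH5 (2 nM) was incubated with 0.06 mM NADH and 0.2 mM pyruvate for 5 min at room temperature in Tris pH 7.4. Remaining NADH was coupled through diaphorase/resazurin, and resorufin fluorescence was read at 0 and 20 min.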
TRPML1 blocker: inhibitors of human TRPML1 channel; activity change, negative = inhibition, % (concentration not given with the values); 0.02% of 390,000 active; TRPML1-inducible cells, Ca2+ dye fluorescence, FDSS; stronger effect = lower value; inhibition of EC80 agonist-evoked calcium signal; in the data active = activity change below about -50%; inconclusive = between about -30% and that limit;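 also: stimulus is agonist 54-4 at its EC80 concentration; % is scaled to controls: 0 for no effect and ±100 for the full control effect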
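Tet-induced TRPML1-DL cells loaded with Ca8 no-wash calcium dye were read kinetically on FDSS. Compound addition was followed by EC80 agonist 54-4 (4 uM final); inhibition was read over 110 s.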
TRPML1 agonist: activates the human TRPML1 channel. 0.12% of 410,000 active. activation, % (no concentration beside the values). TRPML1-expressing cells, Ca2+ dye fluorescence, FDSS; in the data active = activation above about 50%; inconclusive = mostly about 30% to 49%; also: 0% is about no effect
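In this qHTS format, compounds were pin-transferred onto Ca8-dye-loaded TRPML1-DL cells induced with Tet overnight, and intracellular Ca2+ fluorescence was recorded kinetically for 110 s after a 10 s baseline. A subsequent 4uM final 54-4 (EC80) addition followed by a second 110 s read served as the antagonist phase.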
TRPV1 PAM: potentiators of human vanilloid receptor 1 (TRPV1) | TRPV1-expressing cells, Fluo-8 calcium influx, capsaicin EC20 potentiation | potentiation, % at 8.33 µM | 0.02% of 320,000 active | AID 540277; in the data active = potentiation above about 80%; inconclusive = between about 30% and that limit; also: 0% is about no effect
Target sequence (Q8NER1 whole entry, looked up): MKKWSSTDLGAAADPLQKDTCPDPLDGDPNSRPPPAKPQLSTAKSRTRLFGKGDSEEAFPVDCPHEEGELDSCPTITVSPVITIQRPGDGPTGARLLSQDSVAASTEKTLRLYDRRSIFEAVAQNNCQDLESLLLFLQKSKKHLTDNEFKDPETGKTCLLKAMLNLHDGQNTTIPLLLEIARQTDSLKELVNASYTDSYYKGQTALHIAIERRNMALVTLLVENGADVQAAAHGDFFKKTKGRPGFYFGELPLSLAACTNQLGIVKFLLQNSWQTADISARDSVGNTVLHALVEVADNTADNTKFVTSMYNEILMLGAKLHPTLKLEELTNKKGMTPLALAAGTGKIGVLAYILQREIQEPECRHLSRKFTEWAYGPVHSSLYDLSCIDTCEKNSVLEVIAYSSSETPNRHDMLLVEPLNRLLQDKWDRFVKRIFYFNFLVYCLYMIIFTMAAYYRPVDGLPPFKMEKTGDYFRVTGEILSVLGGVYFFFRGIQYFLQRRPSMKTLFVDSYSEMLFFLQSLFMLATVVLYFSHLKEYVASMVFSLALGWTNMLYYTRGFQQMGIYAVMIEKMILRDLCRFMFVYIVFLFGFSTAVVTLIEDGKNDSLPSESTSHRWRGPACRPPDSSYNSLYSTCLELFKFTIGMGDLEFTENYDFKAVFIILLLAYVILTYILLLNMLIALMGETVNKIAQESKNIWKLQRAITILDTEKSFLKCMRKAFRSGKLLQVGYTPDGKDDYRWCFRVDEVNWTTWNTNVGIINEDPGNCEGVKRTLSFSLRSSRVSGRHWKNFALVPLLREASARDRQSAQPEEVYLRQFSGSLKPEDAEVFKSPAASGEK
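Fluo-8 calcium influx in TRPV1-expressing cells, kinetic read (ex 480/em 520 nm). Compound added and read 3 min for agonist activity, followed by capsaicin at EC20 final and 2 min further read for enhancement.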
TRPV1 agonist: activates the human vanilloid receptor TRPV1; Q8NER1; TRPV1-expressing cells, Fluo-8 calcium influx, agonist mode; activation, % at 8.33 µM; 0.19% of 320,000 active; AID 540275; in the data active = activation above about 80%; inconclusive = between about 30% and that limit; also: 0% is about no effect
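TRPV1-expressing cells were cultured overnight at 35.5C and loaded with Fluo-8 calcium dye for 40 to 90 min at room temperature. After a 10 s baseline, compound was added and calcium influx was read kinetically for 3 min (ex 480/em 520 nm).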
An asterisk follows results filed as active; ? = inconclusive; . = no result given. Compounds with a hit are over-represented: about 0.41% of the library has one in this group of screens.

SMILES	LDHA inh	TRPML1 blocker	TRPML1 agonist	TRPV1 PAM	TRPV1 agonist
O=C(Nc1ccc(Cl)c(Cl)c1)C1=Cc2ccccc2OC1	-9	0	1	5	88*
CC(Oc1ccc(Cl)cc1)C(=O)Nc1ccccc1N1CCOCC1 (stereo not drawn)	-4	-5	74*	.	.
CN1CCN(CC(=O)Nc2ccccc2Sc2ccccc2)CC1	-33*	-13	1	10	-1
CSC1=NSC2=NC(=O)/C(=C\c3cccs3)C(=N)N12	-8	-9	0	6	1
O=C(NCCc1cccs1)C1CCN(c2ccc(C(F)(F)F)cn2)CC1	-31*	.	.	.	.
CCN(CC)S(=O)(=O)c1ccc(/C=C/C(=O)Nc2ccc(N3CCOCC3)cc2)cc1	-1	-9	-1	-18	90*
O=C(O)c1ccccc1NS(=O)(=O)c1cccc2nsnc12	-1	-6	1	1	5
COc1cc2c(C(=O)N3CCOCC3)c(CSc3ccccc3)n(C)c2cc1Br	2	74	6	102*	?
CCOc1ccc(-n2c(-c3ccccc3)c[n+]3c2CCC3)cc1	-5	26	1	-2	0
CCn1c(-n2nc(C)c(C)c2C)nc2c1c(=O)n(Cc1ccccc1)c(=O)n2C	-2	.	.	.	.
Clc1ccccc1CN(Cc1ccccc1)C(c1cccs1)c1nnnn1C1CCCC1 (stereo not drawn)	-4	16	0	1	28
COc1ccc(S(=O)(=O)NNS(=O)(=O)c2ccc(OC)c(OC)c2)cc1OC	-81*	.	-1	.	.
Cc1nc(N2CCCCC2)c2c(C)c(C(=O)Nc3ccccc3C(F)(F)F)sc2n1	3	4	1	-21	89*
O=C(/C=C\c1cn(-c2ccccc2)nc1-c1ccc2c(c1)OCCO2)N1CCOCC1	-9	-19	2	-14	115*
O=C(Cc1ccc2c(c1)CCC2)Nc1ccc(-c2nccs2)cc1	10	.	.	.	.
CCCCCCC1CCC(C(=O)N2CCOCC2)CC1 (stereo not drawn)	-6	-2	1	-17	89*
CCc1ccc(-c2cc(C(=O)N/N=C/c3ccccn3)[nH]n2)cc1	-5	-12	-1	13	-1
Cc1ccc(C(=O)N/N=C/c2ccc([N+](=O)[O-])s2)cc1	-35*	-1	9	-18	?
CC(C)C(C)NC(=O)CSc1ccc2ccccc2n1 (stereo not drawn)	-32*	.	.	.	.
Clc1ccccc1OCCCCN1CCCC1	-16	1	0	1	1
CCC1CCc2sc(-c3nnc(SCC(=O)NC(C)(C)C)n3C)cc2C1 (stereo not drawn)	-1	.	.	.	.
Cc1ccc2nc(C(=O)N3CCN(c4ccccc4)CC3)cn2c1	-2	.	.	.	.
Cc1[nH]c2ccccc2c1C(=O)C(=O)NC1CC1	-7	5	0	-3	82*
COC(=O)c1ccc(COC(=O)C2COc3ccccc3O2)o1 (stereo not drawn)	7	.	.	.	.
O=C(Nc1ccc(N2CCCC2)cc1)c1cccc(Cl)c1Cl	0	-3	-1	-27	81*
SMILES	LDHA inh	TRPML1 blocker	TRPML1 agonist	TRPV1 PAM	TRPV1 agonist
Cc1ccc2oc3c(c(=O)c2c1)C(c1cccc(O)c1)N(CCCN1CCOCC1)C3=O (stereo not drawn)	3	17	-1	.	.
O=C(Nc1c(NC2CCCC2)c2ccccc2oc1=O)c1ccc(Br)o1	-1	.	.	.	.
CCn1c(CNC(=O)c2ccc3c(c2)OCO3)nnc1SCC(=O)c1ccc(OC)cc1	-30*	.	.	.	.
CC(C)(C)c1cc(CCC(=O)Nc2ccncc2)cc(C(C)(C)C)c1O	0	6	0	.	.
O=C(Nc1ccc2nc(N3CCN(C4CCCCC4)CC3)cc(C(=O)O)c2c1)c1ccccc1F	23	.	.	.	.
CCCCn1nc(C(=O)N2CCC(C(=O)N3CCc4ccccc4C3)CC2)c2ccccc2c1=O	-5	.	.	.	.
COc1ccccc1CN1CCN(C(=O)c2ccncc2)CC1	-30*	20	0	-1	0
COC(=O)CC(NC(=O)c1cccc(CS(C)(=O)=O)c1)c1ccc(C)cc1 (stereo not drawn)	-18	.	.	.	.
COc1ccc(C=C2C(=O)OC(C)(C)OC2=O)cc1OC	2	9	1	1	-7
CC(=O)c1cccc(NC(=O)c2ccc3c(c2)CCCC3)c1	-2	-12	0	-1	87*
CC(C)NC(=S)NC(c1ccccc1)(c1ccccc1)c1ccccc1	4	-2	70*	-4	?
O=C(NCC(c1ccccc1)N1CCOCC1)c1cc(-c2cccs2)on1 (stereo not drawn)	-32*	.	.	.	.
Cc1cc(C(C)(C)C)oc1C(=O)N(CC(=O)NC1CCCC1)c1cccc(C(F)(F)F)c1	-8	-6	52*	-18	?
N#C/C(=C\c1coc2ccc(O)cc2c1=O)C(=O)Nc1nc2ccccc2s1	1	-22	72*	-9	?
Cc1cc(N)c(NC2=CC(=O)CC(C)(C)C2)cc1C	5	4	60*	?	2
CCOCCCn1c(=S)[nH]c2cc(C(=O)NCCCN(CC)CC)ccc2c1=O	-2	2	-1	105*	4
CCc1nc(N2CCN(C(=S)Nc3ccccc3)CC2)c(C#N)c2c1CSC(C)(C)C2	2	.	.	.	.
CCN(CC)c1ccc2cc(-c3nc(-c4cccs4)no3)c(=O)oc2c1	-11	-14	24	.	.
Cc1ccc2nc(Cl)c3cc(C(=O)NC4CCCC(C)C4C)sc3c2c1 (stereo not drawn)	4	.	.	.	.
COc1ccc(NC2CCCN(C(=O)c3oc(C)cc3C)C2)cc1OC (stereo not drawn)	29	2	1	6	14
COC(=O)C1(NC(=O)COc2cc(Cl)ccc2Cl)CCCCCC1	-31*	.	.	.	.
COc1ccc(NC(=O)CN2CCN(S(=O)(=O)c3ccc(C(C)C)cc3)CC2)cc1OC	-3	3	-1	?	9
Cc1cccc(C)c1N1C(=O)CC(N2CCN(S(=O)(=O)c3ccccc3F)CC2)C1=O (stereo not drawn)	0	-3	0	.	.
Nc1ccc2nc3c(=O)n(CCc4ccccc4)c(=O)[nH]c3nc2c1	26	-28	75*	-15	107*
COc1cc(/C=C/c2ccnc3ccccc23)ccc1N(C)C	6	.	58*	.	.
SMILES	LDHA inh	TRPML1 blocker	TRPML1 agonist	TRPV1 PAM	TRPV1 agonist
COc1ccc(-c2nc3c(C(C)(C)C)cc(C(C)(C)C)c(O)c3o2)cc1OC	18	.	.	.	.
CC(C(=O)N1CCCc2ccccc21)N1CCN(c2ccccn2)CC1 (stereo not drawn)	-38*	-6	3	1	1
COc1ccc(NC(C)=O)cc1NC(=O)c1cnc2ccccc2n1	16	.	.	.	.
O=C1N/C(=N\S(=O)(=O)Cc2ccccc2)S/C1=C/c1cc([N+](=O)[O-])ccc1O	-37*	-4	74*	9	?
CC(C)CC(=NNC(=O)c1ccncc1)c1cc(Cl)ccc1O	-7	7	71*	.	.
CCC(=O)NCc1ccc(-c2nc3ccccc3s2)cc1	-31*	.	.	.	.
CCN(CC)S(=O)(=O)c1cc(NC(=O)NCCCl)ccc1C	-5	-13	0	-6	-4
CCc1cccc(C)c1NC(=O)CSC1CCCC1	-2	.	.	.	.
COc1ccc(CNC(=O)CCCc2ccccc2)cc1	-6	12	0	.	.
